The results in this text go back to PubChem BioAssay (NCI).

Some test systems named below: EKVX NSCLC; UO-31 renal; TK-10 renal; ACHN renal; A498 renal; CCRF-CEM leukemia; MOLT-4 leukemia.
Common to all, as to assay: NCI-60 one-dose screen, 48 h (100 = growth as untreated, 0 = no growth, -100 = all killed)
The next experiment relates to SK-MEL-2 melanoma. As to conditions: 10 µM unless noted.
The next experiment relates to SN12C renal. As to conditions: 10 µM unless noted.
Another experiment deals with CAKI-1 renal. As to conditions: 10 µM unless noted.

“And” between values parts separate entries of the source, which are not always exact repeats. Identical values can stand only once. The panel holds about 83,000 compounds, 20% with a hit somewhere; the sample as a whole holds those more often.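 In brief: 96-well plates, 48 h treatment, single concentration, percent growth endpoint.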 The source made the active and inactive calls. The calls were made as follows: active = growth percent below 10; inactive = the rest.

For the molecule `CC(=O)Oc1ccc(C2(c3ccc(OC(C)=O)cc3)C(=O)Nc3ccccc32)cc1`, the growth in the experiment with SK-MEL-2 melanoma was 90.4% (inactive) and 80.7% (inactive); with EKVX NSCLC (10 µM unless noted), 86% (inactive) and 85.8% (inactive); with SN12C renal it was 17.7% (inactive) and 16% (inactive); with UO-31 renal (10 µM unless noted), 81.9% (inactive) and 85.4% (inactive); with TK-10 renal (10 µM unless noted), 18.3% (inactive) and 35.6% (inactive); in the experiment on ACHN renal (10 µM unless noted), 67.6% (inactive) and 63% (inactive). Also, the growth in the experiment with CAKI-1 renal is 68.2% (inactive) and 77.4% (inactive); in the experiment with A498 renal (10 µM unless noted), 107% (inactive) and 111% (inactive); in the experiment with CCRF-CEM leukemia (10 µM unless noted), 97.9% (inactive) and 86.7% (inactive); in the experiment with MOLT-4 leukemia (10 µM unless noted), 71.4% (inactive) and 97.6% (inactive).

For `S=c1nc[nH]c2nc[nH]c12`, the growth in the experiment on SK-MEL-2 melanoma is 54.6% [50 µM] (inactive); with EKVX NSCLC (10 µM), 89.9% (inactive); with EKVX NSCLC (50 µM), 73.9% (inactive); with UO-31 renal (10 µM) it was 34% (inactive); with UO-31 renal (50 µM), 36.2% (inactive); in the experiment on TK-10 renal (10 µM), 33.1% (inactive). The growth in the experiment on TK-10 renal (750 µM) was 15.9% (inactive) and -6.1% (active); with ACHN renal (10 µM), 50% (inactive); in the experiment on ACHN renal (50 µM) it was 20.5% (inactive); in the experiment with A498 renal (10 µM), 71.1% (inactive); in the experiment on A498 renal (50 µM) it was 47.5% (inactive); with CCRF-CEM leukemia (10 µM) it was 13% (inactive). In addition, the growth with CCRF-CEM leukemia (50 µM) is 16.8% (inactive); in the experiment with MOLT-4 leukemia (10 µM) it was 10.6% (inactive); with MOLT-4 leukemia (50 µM), 13.3% (inactive).

In the case of `COc1ccc(CCn2cnn3c(=O)c4ccccc4nc3c2=O)cc1OC`, the growth was 107% (inactive) and 118% (inactive) in the experiment on SK-MEL-2 melanoma; 106% (inactive) with EKVX NSCLC (10 µM unless noted); 107% (inactive) and 101% (inactive) with SN12C renal; 93.3% (inactive) and 91.9% (inactive) in the experiment with UO-31 renal (10 µM unless noted); 114% (inactive) and 106% (inactive) in the experiment on TK-10 renal (10 µM unless noted); 101% (inactive) and 109% (inactive) with ACHN renal (10 µM unless noted). The growth was 111% (inactive) and 97.8% (inactive) in the experiment on CAKI-1 renal; 90.6% (inactive) and 129% (inactive) with A498 renal (10 µM unless noted); 97.6% (inactive) in the experiment with CCRF-CEM leukemia (10 µM unless noted); 102% (inactive) and 112% (inactive) in the experiment on MOLT-4 leukemia (10 µM unless noted).

With `COc1ccc2nccc(Cl)c2c1`, the growth is 97.4% (inactive) with SK-MEL-2 melanoma; 101% (inactive) with EKVX NSCLC (10 µM unless noted); 98.7% (inactive) in the experiment with SN12C renal; 91.5% (inactive) in the experiment on UO-31 renal (10 µM unless noted); 103% (inactive) in the experiment on TK-10 renal (10 µM unless noted); 106% (inactive) in the experiment on ACHN renal (10 µM unless noted). In addition, the growth is 97.3% (inactive) in the experiment with CAKI-1 renal, 95.1% (inactive) with A498 renal (10 µM unless noted), 109% (inactive) in the experiment with CCRF-CEM leukemia (10 µM unless noted) and 106% (inactive) in the experiment with MOLT-4 leukemia (10 µM unless noted).

As to `ON=C(C1CCCCC1)C1CCCCC1`, the growth with SK-MEL-2 melanoma is 107% (inactive); in the experiment with EKVX NSCLC (10 µM unless noted), 97.8% (inactive); with SN12C renal, 99.9% (inactive); in the experiment with UO-31 renal (10 µM unless noted), 89.3% (inactive); in the experiment on TK-10 renal (10 µM unless noted) it was 90.2% (inactive); in the experiment with ACHN renal (10 µM unless noted), 101% (inactive). Moreover, the growth is 87.4% (inactive) with CAKI-1 renal, 94.7% (inactive) with A498 renal (10 µM unless noted), 99.8% (inactive) with CCRF-CEM leukemia (10 µM unless noted) and 114% (inactive) with MOLT-4 leukemia (10 µM unless noted).

`CC1CCC(=O)N1c1ccc(N)cc1` (stereo unspecified): the growth in the experiment on SK-MEL-2 melanoma was 99.7% (inactive); in the experiment with EKVX NSCLC (10 µM unless noted) it was 104% (inactive); in the experiment on SN12C renal, 106% (inactive); in the experiment with UO-31 renal (10 µM unless noted), 93.7% (inactive); in the experiment on TK-10 renal (10 µM unless noted), 94.8% (inactive); in the experiment with ACHN renal (10 µM unless noted), 104% (inactive). Besides, the growth was 102% (inactive) in the experiment on CAKI-1 renal, 98.4% (inactive) in the experiment with A498 renal (10 µM unless noted), 107% (inactive) in the experiment with CCRF-CEM leukemia (10 µM unless noted) and 105% (inactive) in the experiment on MOLT-4 leukemia (10 µM unless noted).

For `COc1ccc(CCNC(=S)NN)cc1OC`, the growth is 118% (inactive) with SK-MEL-2 melanoma; 103% (inactive) with EKVX NSCLC (10 µM unless noted); 117% (inactive) in the experiment with SN12C renal; 90.2% (inactive) in the experiment on UO-31 renal (10 µM unless noted); 120% (inactive) in the experiment on TK-10 renal (10 µM unless noted); 102% (inactive) in the experiment with ACHN renal (10 µM unless noted). The growth in the experiment on CAKI-1 renal was 108% (inactive); in the experiment with A498 renal (10 µM unless noted), 106% (inactive); in the experiment with CCRF-CEM leukemia (10 µM unless noted), 92.5% (inactive); in the experiment with MOLT-4 leukemia (10 µM unless noted), 108% (inactive).

In the case of `COc1cc2oc3cc(=O)cc4oc(-c5ccccc5)cc(c2c2c1CCC(c1ccccc1)O2)c43` (stereo unspecified), the growth in the experiment on SK-MEL-2 melanoma was 95.8% (inactive); in the experiment on EKVX NSCLC (10 µM unless noted), 88.4% (inactive); in the experiment on SN12C renal, 78.3% (inactive); with UO-31 renal (10 µM unless noted) it was 57.9% (inactive); in the experiment on TK-10 renal (10 µM), 120% (inactive); in the experiment with TK-10 renal (100 µM), 59.8% (inactive) and 8.17% (active). Besides, the growth with ACHN renal (10 µM unless noted) is 72.7% (inactive); with CAKI-1 renal, 57.4% (inactive); with A498 renal (10 µM unless noted) it was 114% (inactive); in the experiment with CCRF-CEM leukemia (10 µM unless noted) it was 88.3% (inactive); with MOLT-4 leukemia (10 µM unless noted) it was 72.5% (inactive).

On to `O=COCCCc1ccccc1`, for which the growth is 101% (inactive) with SK-MEL-2 melanoma; 98.8% (inactive) in the experiment with EKVX NSCLC (10 µM unless noted); 105% (inactive) with SN12C renal; 93.2% (inactive) in the experiment with UO-31 renal (10 µM unless noted); 92.8% (inactive) with TK-10 renal (10 µM unless noted); 110% (inactive) with ACHN renal (10 µM unless noted). The growth was 106% (inactive) in the experiment on CAKI-1 renal, 83.2% (inactive) in the experiment with A498 renal (10 µM unless noted), 108% (inactive) in the experiment on CCRF-CEM leukemia (10 µM unless noted) and 113% (inactive) in the experiment with MOLT-4 leukemia (10 µM unless noted).

In the case of `O=[N+]([O-])c1ccc(NC(c2ccccc2)c2ccc3cccnc3c2O)cc1` (stereo unspecified), the growth with SK-MEL-2 melanoma is 36.3% (inactive); in the experiment with EKVX NSCLC (10 µM unless noted), 19.9% (inactive); in the experiment with SN12C renal, 14.8% (inactive); in the experiment on UO-31 renal (10 µM unless noted), -2.13% (active); in the experiment with TK-10 renal (10 µM unless noted) it was 42.7% (inactive); with ACHN renal (10 µM unless noted) it was 15.8% (inactive). In addition, the growth in the experiment on CAKI-1 renal was 2.88% (active); in the experiment on A498 renal (10 µM unless noted), 55.8% (inactive); in the experiment on CCRF-CEM leukemia (10 µM unless noted), 10.2% (inactive); with MOLT-4 leukemia (10 µM unless noted) it was 9.81% (active).
